Source: PubChem BioAssay AID1672 (Johns Hopkins Ion Channel Center, 2009)
Screen size: about 310,000 compounds; about 2,600 (0.84%) were called active.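 Rule for the calls: active = fluorescence ratio B-score at or below minus 3 SD of library scores, with starting-brightness B-score within 2 SD (cut at about -4.2 in these data); inactive = the rest.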 This excerpt belongs to a sample that is enriched for actives.

Target: Inward rectifier potassium channel 2 (Mus musculus) (UniProt P35561)
Experiment: inhibitors of mouse Kir2.1 inward-rectifier potassium channel (AID 1672);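 note: channel flux triggered by added potassium and thallium sulfate stimulus; B-score of peak minus minimum fluorescence over baseline after thallium stimulus; more negative B-score means stronger Kir2.1 block with less thallium influx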
Settings: HEK293-Kir2.1, FluxOR thallium flux fluorescence; at 10 µM; hits give low values

Chain of Inward rectifier potassium channel 2 (Mus musculus) (P35561 whole entry, looked up): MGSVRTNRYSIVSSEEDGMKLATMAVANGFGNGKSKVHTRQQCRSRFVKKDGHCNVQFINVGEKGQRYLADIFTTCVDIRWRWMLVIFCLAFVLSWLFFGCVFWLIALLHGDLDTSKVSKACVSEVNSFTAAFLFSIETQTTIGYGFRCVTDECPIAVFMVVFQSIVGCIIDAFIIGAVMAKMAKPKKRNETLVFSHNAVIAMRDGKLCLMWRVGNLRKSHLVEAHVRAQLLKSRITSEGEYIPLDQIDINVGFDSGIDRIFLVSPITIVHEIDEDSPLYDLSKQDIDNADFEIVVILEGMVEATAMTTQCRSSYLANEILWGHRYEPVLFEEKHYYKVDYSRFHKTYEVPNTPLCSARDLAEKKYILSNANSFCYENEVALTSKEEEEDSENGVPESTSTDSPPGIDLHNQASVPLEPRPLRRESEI

Compound	B-score
CCCOc1ccc(C2c3c(oc4cc(C)c(C)cc4c3=O)C(=O)N2CCCN2CCOCC2)cc1 (stereo not drawn)	0.6 (inactive)
Cc1ccc(S(=O)(=O)NCCC(=O)NC2CCN(Cc3ccccc3)CC2)cc1	-1.38 (inactive)
CN(C)S(=O)(=O)c1cccc(-c2nn(-c3ccccc3)cc2/C=C2\SC(=S)N(CC(=O)O)C2=O)c1	0.81 (inactive)
CCCCCCn1c(CN2CCCCC2)nc2c1c(=O)n(C)c(=O)n2C	-1.63 (inactive)
COc1ccc(Nc2ncnc3sc(C)cc23)cc1	-6.13 (active)
O=C(CCl)N(Cc1cccc([N+](=O)[O-])c1)c1cccc(Cl)c1	-5.7 (active)
CCOc1ccccc1-c1nc(CN2CCC(C(=O)N3CCOCC3)CC2)c(C)o1	0.57 (inactive)
Cc1ccc(CN2CCN(c3ccccc3Cl)CC2)o1	-1.98 (inactive)
COc1ccc(-c2n[nH]c(C)c2-c2ccccc2OC)c(O)c1	-2.01 (inactive)
O=C(CCCN=C1NS(=O)(=O)c2ccccc21)OCC(=O)c1ccc(F)c(F)c1	0.45 (inactive)
CCNC(=S)NNC(=O)C1CCN(Cc2ccccc2)CC1	-0.93 (inactive)
CSc1ccc(CN2C(=O)NC3(CCCCCC3)C2=O)cc1	1.22 (inactive)
Cc1ccc(OCCCn2c(=O)oc3ccccc32)cc1	-1.92 (inactive)
CN(/N=C/c1ccccc1)C(=S)c1ccccc1	1.83 (inactive)
CC1(C)C/C(=N/Nc2ccc([N+](=O)[O-])cc2[N+](=O)[O-])C(C)(C)O1	-0.99 (inactive)
CCn1c2ccccc2c2cc(NC(=O)COC(=O)c3ccccc3Br)ccc21	1.33 (inactive)
COc1ccc(CN2CCC(c3nc4ccc(Cl)cc4[nH]3)CC2)cc1	-7.29 (active)
O=C(c1ccc(OC2CCN(C/C=C/c3ccc(F)cc3)CC2)cc1)N1CCCCC1	-2.2 (inactive)
COc1ccc(NC(=S)NCCN2CCC(C)CC2)cc1	-1.95 (inactive)
Cc1ccc(NC(=S)N(CCCN2CCCC2)Cc2cccn2Cc2ccc(Cl)cc2)cc1	-8.85 (active)
CC1CCN(c2ccc(-c3ccc(NC(=O)c4ccco4)cc3)nn2)CC1	2.11 (inactive)
COC(=O)c1ccc(NS(=O)(=O)c2cc3c4c(c2)C(C)C(=O)N4CCC3)cc1 (stereo not drawn)	-0.99 (inactive)
COc1ccccc1OCCCCCCN1CCN(C)CC1	1 (inactive)
Cc1[nH][nH]c(=O)c1C(c1ccc2c(c1)OCO2)c1c(C)[nH][nH]c1=O	-0.12 (inactive)
CC(C)Sc1nnc([C@H](Cc2ccccc2)NC(=O)OC(C)(C)C)o1	-0.51 (inactive)

Compound	B-score
CCC(C(=O)OCCN(CC)CC)c1ccccc1 (stereo not drawn)	0.4 (inactive)
CCN(CC)CCn1cnc2c1c(=O)[nH]c(=O)n2Cc1ccccc1	0.13 (inactive)
COc1ccc(C)cc1NC(=O)CSc1nnc2ccc(-c3ccccn3)nn12	0.98 (inactive)
N=c1c2c(-c3ccccc3)c(-c3ccccc3)n(Cc3ccccc3)c2ncn1CCCO	-6.86 (active)
COc1ccc(NC(=O)CSc2nnc(-c3cccs3)n2Cc2ccco2)cc1OC	0.49 (inactive)
CCOc1ccccc1NS(=O)(=O)c1cc2c3c(c1)C(C)C(=O)N3CCC2 (stereo not drawn)	-0.71 (inactive)
CN1CCN(CCCCOc2cccc3ccccc23)CC1	-1.84 (inactive)
COc1ccccc1CCNC(=O)C(=O)NCCC1CCCCN1S(=O)(=O)c1cccs1 (stereo not drawn)	-1.17 (inactive)
Cc1ccc2[nH]c3c(c2c1)CN(C(=O)CN1CCN(c2ccccc2)CC1)CC3	0.62 (inactive)
O=C(CN1C(=O)c2ccccc2C1=O)NCc1ccc(C(=O)O)cc1	-0.03 (inactive)
COc1ccc(Cl)cc1NC(=O)CN1CCN(C(=O)N2CCOCC2)CC1	-2.11 (inactive)
Cc1ccc(C(=O)NNC(=O)C(C)Oc2ccc3ccccc3c2)o1 (stereo not drawn)	0.32 (inactive)
COc1ccc(-c2nc3ccccc3c(=O)n2CCc2ccc(O)cc2)cc1	0.02 (inactive)
CCCCCCCCCCOC(=O)Cn1c(COc2cccc(OC)c2)[n+](C)c2ccccc21	-8.13 (active)
CCN(CC(=O)Nc1cc(Cl)ccc1C)C(=O)Cn1c(=O)cnc2ccccc21	-0.02 (inactive)
CC(=O)Nc1ccc(SCC(=O)Nc2ccccc2Oc2ccccc2)cc1	-6.89 (active)
OCc1ccc(-c2ccccc2)c(-c2ccccc2)c1	-1.83 (inactive)
O=C(CSc1ccccc1)Nc1cc(Cl)ccc1Oc1ccccc1	-1.22 (inactive)
Clc1cccc(Cl)c1OCCOCCNCc1ccccc1	-7.4 (active)
O=C(CCNC(=O)Cn1ccc2ccccc2c1=O)NCCC1=CCCCC1	-0.38 (inactive)
O=C(COC(=O)c1cccs1)Nc1ccccc1Cl	-0.93 (inactive)
CN(C)CCOCCOc1ccc(Cl)c2ccccc12	-5.07 (active)
CCCCn1c(N)c(N(CC(C)C)C(=O)c2ccc(-n3c(C)ccc3C)cc2)c(=O)[nH]c1=O	-1.14 (inactive)
CSc1c(SCc2ccccc2)cnn(Cc2ccccc2)c1=O	-5.77 (active)
CN(C1CCS(=O)(=O)C1)S(=O)(=O)c1ccc2ccccc2c1 (stereo not drawn)	-2.88 (inactive)

Compound	B-score
Cc1ccc2c(C)c(C(=O)N3CCN(c4ccncc4)CC3)oc2c1C	-0.57 (inactive)
COc1ccccc1CSc1ncc(-c2ccc([N+](=O)[O-])cc2)[nH]1	0.65 (inactive)
O=C1CC2(CCN(C(=O)COc3ccc(F)cc3)CC2)Oc2ccccc21	-0.48 (inactive)
CC1(C)NC(=O)N(CCOc2cccc(Oc3ccccc3)c2)C1=O	-4.68 (active)
O=C(Cc1ccc(S(=O)(=O)N2CCOCC2)s1)NCCOc1ccccc1F	-0.88 (inactive)
COc1cc(C(=O)OCC(=O)N(CC(C)C)C2CCS(=O)(=O)C2)ccc1OCC(C)C (stereo not drawn)	1.65 (inactive)
O=C(CSc1nnc(-c2cccnc2)n1Cc1ccco1)c1ccc(Cl)cc1	-3.48 (inactive)
CCCc1cc(=O)[nH]c(SCC(=O)c2c(N)n(CC(C)C)c(=O)n(C)c2=O)n1	0.93 (inactive)
[O-][n+]1ccc(OCc2ccccc2)cc1	0.47 (inactive)
O=c1[nH]c(/C=C/c2cccc(Br)c2)nc2ccccc12	0.39 (inactive)
Cc1nnc(SCC(=O)N2CCN(c3ccccc3)CC2)n1-c1ccccc1	0.71 (inactive)
COc1ccccc1CCC(=O)OCC(=O)N1CCN(S(=O)(=O)c2ccc(C)cc2C)CC1	-0.28 (inactive)
CC(=O)Nc1ccc(NC(=O)CSC2=NS(=O)(=O)c3ccccc3N2)cc1	1.78 (inactive)
Cc1csc(NC(=O)CSc2nc(=O)n(CCCN(C)C)c3c2CCC3)n1	1.14 (inactive)
CC(=O)N1CCN(C(=O)c2cc(-c3ccc(C)o3)nc3ccccc23)CC1	0.63 (inactive)
CCOc1ccc(NC(=O)CN(C)C(=O)COc2cccc(CC)c2)cc1OCC	-1.11 (inactive)
Cc1ccc(-c2cc(=O)[nH]c(NCc3ccccc3)n2)cc1	-1.96 (inactive)
Cc1ccc(S(=O)(=O)NC(C)C(=O)NCc2ccc(Cl)cc2)cc1 (stereo not drawn)	1.6 (inactive)
COc1ccc(Nc2nnc(C)c3ccccc23)cc1	-0.1 (inactive)
COc1cc(N)c(Cl)cc1C(=O)OCC(=O)c1ccc2c(c1)NC(=O)CO2	0.6 (inactive)
CCOC(=O)c1c(C)[nH]c(C(=O)OCC(=O)N2CCCC2=O)c1C	-0.25 (inactive)
CCCOc1ccc(Cl)cc1Nc1nc(NCCO)nc(N2CCCC2)n1	0.67 (inactive)
Cc1ccc(-c2nn(-c3ccc(F)cc3)cc2C(=O)NCC(c2cccs2)N2CCOCC2)cc1 (stereo not drawn)	1.38 (inactive)
CCn1c(=O)cc(SCC(=O)NCCC2=CCCCC2)c2ccccc21	-8.59 (active)
CCOc1ccc(NC(=O)COc2ccc(C(=O)N3CCC(C(N)=O)CC3)cc2OC)cc1	1.65 (inactive)

Compound	B-score
Cc1cc(C(=O)CSc2nc(N)cc(=O)[nH]2)c(C)n1CCc1ccc(Cl)cc1	-0.26 (inactive)
Cc1cc(=O)oc2cc(NC(=O)C(C)Oc3ccccc3)ccc12 (stereo not drawn)	0.76 (inactive)
CC1CN(C(=O)COC(=O)c2cccc(NS(=O)(=O)c3ccccc3)c2)CC(C)O1 (stereo not drawn)	-4.76 (active)
CC(C)(C)c1cc2cccnc2n1Cc1cccc(F)c1	-5.77 (active)
CCOc1ccc(C(C)=O)cc1COC(=O)CN1C(=O)NC2(CCCC2)C1=O	-1.53 (inactive)
Cc1ccc2nc(SCC(=O)Nc3cccc4ccccc34)nc(=O)n2c1	-0.81 (inactive)
O=C(Nc1cccc2c1CCCC2)c1ccc(F)cc1	-0.09 (inactive)
COc1ccc(NC(=O)/C(Cl)=C(/Cl)S(=O)Cc2ccc(C)cc2)cn1 (stereo not drawn)	-5.16 (active)
CN(C)S(=O)(=O)c1cccc(C(=O)OCC(=O)N2CCCC2=O)c1	0.88 (inactive)
Cc1ccccc1NC(=O)NCC1CCN(Cc2cccc(Cl)c2)CC1	-0.23 (inactive)
CC(C)(C)S(=O)(=O)c1ccccc1-c1noc(-c2ccccc2)c1C(N)=O	-0.65 (inactive)
CCCOc1ccc(C(=O)CCC(=O)OC(C)C(=O)Nc2ccc(NC(C)=O)cc2)cc1 (stereo not drawn)	0.42 (inactive)
COc1cccc(OCCCN2CCCCCC2)c1	0.91 (inactive)
OC(COc1ccc(F)cc1Cl)CN1CCc2ccccc2C1 (stereo not drawn)	-5.33 (active)
Cc1c(Cl)cccc1NC(=S)NCc1ccc2c(c1)OCO2	-1.74 (inactive)
Cc1ccc(C(=O)NC2CCCC(C)C2C)cc1S(=O)(=O)N1CCCCC1 (stereo not drawn)	-1.83 (inactive)
COc1ccccc1CN(C)C(=O)C1(c2ccc(Cl)cc2)CC1	-7.43 (active)
CC(C)CN(C(=O)c1ccc2c(c1)OCO2)C1CCS(=O)(=O)C1 (stereo not drawn)	-2.25 (inactive)
Cc1[nH][nH]c(=O)c1C(c1ccc(-c2ccc(Cl)cc2)o1)c1c(C)[nH][nH]c1=O	-9.44 (active)
CN(Cc1ccccc1)CC(O)COc1ccc(CNCc2cc3ccccc3s2)cc1 (stereo not drawn)	-11.4 (active)
Cc1ccc(NC(=S)N(CCCN2CCC(C)CC2)Cc2ccco2)cc1	-0.74 (inactive)
Cc1ccc(S(=O)(=O)NCCC(=O)NNC(=O)C2COc3ccccc3O2)cc1 (stereo not drawn)	-0.97 (inactive)
CC(Oc1ccc(Br)cc1)C(=O)NCC(c1ccco1)N1CCCCC1 (stereo not drawn)	-1.52 (inactive)
